Measurements reported in PubChem BioAssay.
For some of these results: Entries with a potency or affinity are not part of this list. The source made the active and inactive calls.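 How the source made its calls, unless noted: active means primary screen hit whose fluorescence ratio, in both repeats, exceeds the weak agonist control mean by 3 SD; inactive means the rest.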

What was measured:
[1] = test system: TRPC4 beta (transient receptor potential cation channel C4), mouse; test: activators of mouse TRPC4 channel, confirmation, cell-based, Fluo4 calcium, HEK293 TRPC4beta/mu-opioid, duplicates, 10 µM (AID 2426;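 active means fluorescence ratio normalized to control raised more than 50% in primary screen plus both repeat runs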;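 on activation: percent rise of integrated ratio over buffer wells lacking compound which define 0%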); details: Fluo4 calcium fluorescence, at 10 µM; active compounds read high
[2] = test system: transient receptor potential cation channel C4 beta (TRPC4), mouse; test: activators of mouse TRPC4 channel, confirmation, cell-based, second round, Fluo4, HEK293 TRPC4beta/mu-opioid, 1 µM (AID 2461;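 active means primary screen active and over 50% activation in each of two duplicate runs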;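 on activation: 0% = wells without test compound as baseline of integrated fluorescence ratio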); details: Fluo4 calcium fluorescence, at 1 µM; active compounds read high
[3] = test system: TRPC4 (transient receptor potential cation channel C4 beta), mouse; test: positive allosteric modulators of mouse TRPC4, confirmation, cell-based, second round, Fluo-4, HEK293 TRPC4beta/mu-opioid, 1 µM (AID 2554); details: DAMGO EC20, Fluo-4 calcium flux, at 1 µM; active compounds read high
[4] = test system: TRPC4 beta (transient receptor potential cation channel C4), mouse; test: positive allosteric modulators of mouse TRPC4, confirmation, cell-based, Fluo-4, HEK293 TRPC4beta/mu-opioid (AID 2555;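 active means primary screen hit whose calcium fluorescence ratio, in both repeats, exceeds the weak agonist control mean by 3 SD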); details: DAMGO EC20, Fluo-4 calcium flux, at 10 µM; active compounds read high
[5] = molecular target: Short transient receptor potential channel 4 (Mus musculus) (UniProt Q9QUQ5); test: inhibitors of mouse TRPC4 channel, confirmation, cell-based, Fluo4, HEK293 TRPC4beta/mu-opioid (AID 2636;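 active means calcium signal cut by more than 3 SD below the full-agonist control yet still positive, in both repeats and the earlier primary screen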); details: DAMGO, Fluo4 calcium flux, at 10 µM; active compounds read high
[6] = molecular target: Short transient receptor potential channel 4 (Mus musculus) (UniProt Q9QUQ5); test: inhibitors of mouse TRPC4 channel, confirmation, cell-based, second round, Fluo4, HEK293 TRPC4beta/mu-opioid, 1 µM (AID 2637;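 active means calcium signal ratio cut to more than 3 SD under the fully stimulated control mean yet still positive, in both repeats and the primary screen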); details: Fluo4 calcium flux, DAMGO, at 1 µM; active compounds read high
[7] = molecular target: Short transient receptor potential channel 4 (Mus musculus) (UniProt Q9QUQ5); test: TRPC4 positive allosteric modulators, dose response, cell-based, HEK293 TRPC4/mu-opioid, Fluo-4 calcium, EC20 DAMGO (AID 434941;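 active means earlier screen potentiator hit that boosts the TRPC4 ion channel at some dose, with a dose response; inactive means no potentiation, no dose response, or not a prior hit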;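 further: calcium entry triggered by an EC20 dose of DAMGO at the co-expressed mu-opioid receptor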)
[8] = molecular target: Short transient receptor potential channel 4 (Mus musculus) (UniProt Q9QUQ5); test: mouse TRPC4 channel inhibitors, dose response, cell-based, HEK293 TRPC4/mu-opioid, Fluo-4 calcium (AID 434942;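 active means primary screen inhibitor hit that blocks the TRPC4 channel at some tested dose, yielding a dose curve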)
[9] = molecular target: Short transient receptor potential channel 6 (Mus musculus) (UniProt Q61143); test: inhibition of mouse TRPC6 channel, confirmation, selectivity assay for TRPC4 inhibitor project, cell-based, HEK293, membrane potential dye, duplicate (AID 434948;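 active means active in primary screen and both duplicates, each dropping signal beyond three positive-control SD with fluorescence still positive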); details: HEK293 TRPC6, membrane potential dye fluorescence, at 10 µM, stimulated with maximal-effect acetylcholine; active compounds read high
[10] = molecular target: Short transient receptor potential channel 6 (Mus musculus) (UniProt Q61143); test: activation of mouse TRPC6 channel, confirmation, selectivity assay for TRPC4 activator project, cell-based, HEK293, membrane potential dye, duplicate (AID 434950;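 active means membrane potential signal rise above negative control mean plus 3 SD in both duplicates, also active in the earlier TRPC4 screen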;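 on activation: 0% = buffer only wells and 100% = acetylcholine maximal-effect wells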); details: HEK293 TRPC6, membrane potential fluorescence, at 10 µM; active compounds read high
[11] = molecular target: Short transient receptor potential channel 6 (Mus musculus) (UniProt Q61143); test: TRPC6 potentiation by TRPC4 potentiator hits, confirmation, selectivity assay for TRPC4 potentiator project, HEK293 cells, membrane potential dye, duplicate (AID 434952;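 active means compound raising the membrane signal above positive-control mean plus 3 SD in both repeats, and a primary screen hit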); details: HEK293 TRPC6, membrane potential dye fluorescence, at 10 µM, maximal acetylcholine added after compound; active compounds read high
[12] = molecular target: Short transient receptor potential channel 4 (Mus musculus) (UniProt Q9QUQ5); test: calcium flux activators in TRPC4/5HT1a cells, counter-screen for TRPC4 activator project, cell-based, second counter screen, HEK293 TRPC4/5HT1a, Fluo-4 (AID 434977;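 active means calcium signal rise above buffer-control mean plus 5 SD in both duplicates, and also a hit in the primary screen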;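 on activation: plate controls were assay buffer for no effect and maximal serotonin response for full effect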); details: Fluo-4 calcium flux, at 10 µM; active compounds read high
[13] = calcium flux inhibitors in TRPC4/5HT1a cells, confirmation, counter-screen for TRPC4 inhibitor project, cell-based, second counter screen, HEK293 TRPC4/5HT1a, Fluo-4 (AID 434978;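 active means primary screen active whose calcium signal fell more than 3 SD beyond the full-serotonin control mean in both duplicate plates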;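 further: serotonin given first at submaximal then at maximal dose after compound preincubation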); details: Fluo-4 calcium flux, at 10 µM, serotonin added to trigger calcium flux; active compounds read high
[14] = test system: TRPC4 (mouse), co-expressed with 5HT1a in HEK293; test: calcium flux potentiators in TRPC4/5HT1a cells, confirmation, counter-screen for TRPC4 potentiator project, cell-based, second counter screen, HEK293 TRPC4/5HT1a, Fluo-4 (AID 434979;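 active means signal rise over 3 SD above mean of control wells given weak agonist, in both repeats and first screen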); details: Fluo-4 calcium flux, at 10 µM, serotonin added at its EC20 dose; active compounds read high
[15] = calcium flux activation in mu-opioid HEK293 cells, confirmation, counter-screen for TRPC4 activator project, cell-based, HEK293 mu-opioid receptor line (AID 449723;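 active means hit in primary screen, with calcium signal over 5 SD above buffer well mean in both duplicates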;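 further: counter screen cells carry the mu-opioid receptor alone and lack TRPC4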); details: Fluo-4 calcium fluorescence, at 10 µM; active compounds read high
[16] = calcium flux enhancement in mu-opioid HEK293 cells, confirmation, counter-screen for TRPC4 allosteric potentiator project, cell-based, HEK293 mu-opioid receptor line (AID 449724;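 active means calcium signal rise more than 3 SD above the low-dose agonist control mean, in both duplicate plates and the primary screen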); details: Fluo-4 calcium flux, at 10 µM, compound added before EC20 DAMGO stimulus; active compounds read high
[17] = thallium flux activation in parental CHO cells, counter-screen for KCNQ1 potentiator project (AID 493006;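 active means duplicate-averaged activation above buffer control mean plus 5 SD of those controls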;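 on activation: fluorescence ratio of max minus min over baseline after K+ and Tl+ depolarization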); details: parental CHO-K1 cells, FluxOR thallium flux, at 10 µM; active compounds read high
[18] = molecular target: Potassium voltage-gated channel subfamily KQT member 1 (Homo sapiens) (UniProt P51787); test: KCNQ1 potassium channel potentiators, confirmation, FluxOR thallium flux, CHO cells, duplicates (AID 493007;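 active means potentiation averaged over duplicate wells exceeding buffer-only control mean by more than 3 SD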;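 on outcome: cells depolarized by a potassium plus thallium sulfate stimulus after compound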;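 on potentiation: 0% = buffer-only wells and 100% = R-L3 activator control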); details: KCNQ1 cell line, FluxOR thallium flux fluorescence, at 10 µM; active compounds read high, % of reference activator effect, buffer zero
[19] = molecular target: Potassium voltage-gated channel subfamily KQT member 2 (Rattus norvegicus) (UniProt O88943); test: rat KCNQ2 channel potentiation, selectivity assay for KCNQ1 potentiator project, KCNQ2-CHO-K1 cells (AID 493009;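 active means mean duplicate potentiation above the buffer control mean plus 5 SD of buffer wells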;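 further: assay conditions were tuned for KCNQ1 rather than KCNQ2 modulators; signal is max minus min fluorescence divided by baseline after thallium stimulus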); details: FluxOR thallium flux fluorescence, at 10 µM; active compounds read high, scaled: buffer 0, activator control 100
[20] = molecular target: Potassium voltage-gated channel subfamily KQT member 1 (Homo sapiens) (UniProt P51787); test: KCNQ1 channel current potentiators, confirmation, orthogonal assay for KCNQ1 potentiator project, IonWorks patch clamp, KCNQ1-CHO cells (AID 493184;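 active means current rise at least 3 SD above the untreated control mean in each of two repeat wells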); details: automated patch clamp current, at 10 µM; active compounds read high

Sequence of Potassium voltage-gated channel subfamily KQT member 2 (Rattus norvegicus) (O88943 whole entry, looked up): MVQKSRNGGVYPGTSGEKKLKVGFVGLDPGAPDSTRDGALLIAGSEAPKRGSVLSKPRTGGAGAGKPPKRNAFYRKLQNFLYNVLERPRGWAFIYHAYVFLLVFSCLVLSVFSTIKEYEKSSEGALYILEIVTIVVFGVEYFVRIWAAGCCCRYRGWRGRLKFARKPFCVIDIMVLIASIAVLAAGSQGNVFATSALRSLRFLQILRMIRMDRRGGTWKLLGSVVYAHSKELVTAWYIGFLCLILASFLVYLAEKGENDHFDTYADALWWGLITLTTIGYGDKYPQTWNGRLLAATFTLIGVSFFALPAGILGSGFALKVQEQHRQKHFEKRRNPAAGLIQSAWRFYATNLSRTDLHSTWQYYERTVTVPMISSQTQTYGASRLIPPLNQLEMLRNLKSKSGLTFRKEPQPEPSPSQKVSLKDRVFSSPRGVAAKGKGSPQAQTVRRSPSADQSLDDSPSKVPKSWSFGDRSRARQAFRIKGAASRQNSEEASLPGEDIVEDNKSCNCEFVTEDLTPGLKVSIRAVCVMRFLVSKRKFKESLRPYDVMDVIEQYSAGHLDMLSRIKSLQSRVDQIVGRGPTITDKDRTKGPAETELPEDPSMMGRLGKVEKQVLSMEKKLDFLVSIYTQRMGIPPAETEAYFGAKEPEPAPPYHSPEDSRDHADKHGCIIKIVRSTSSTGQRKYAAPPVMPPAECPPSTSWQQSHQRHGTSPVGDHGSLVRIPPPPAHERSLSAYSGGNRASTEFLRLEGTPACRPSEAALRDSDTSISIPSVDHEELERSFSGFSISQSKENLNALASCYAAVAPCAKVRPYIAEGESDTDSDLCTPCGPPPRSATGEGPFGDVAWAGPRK
Sequence of Short transient receptor potential channel 4 (Mus musculus) (Q9QUQ5 whole entry, looked up): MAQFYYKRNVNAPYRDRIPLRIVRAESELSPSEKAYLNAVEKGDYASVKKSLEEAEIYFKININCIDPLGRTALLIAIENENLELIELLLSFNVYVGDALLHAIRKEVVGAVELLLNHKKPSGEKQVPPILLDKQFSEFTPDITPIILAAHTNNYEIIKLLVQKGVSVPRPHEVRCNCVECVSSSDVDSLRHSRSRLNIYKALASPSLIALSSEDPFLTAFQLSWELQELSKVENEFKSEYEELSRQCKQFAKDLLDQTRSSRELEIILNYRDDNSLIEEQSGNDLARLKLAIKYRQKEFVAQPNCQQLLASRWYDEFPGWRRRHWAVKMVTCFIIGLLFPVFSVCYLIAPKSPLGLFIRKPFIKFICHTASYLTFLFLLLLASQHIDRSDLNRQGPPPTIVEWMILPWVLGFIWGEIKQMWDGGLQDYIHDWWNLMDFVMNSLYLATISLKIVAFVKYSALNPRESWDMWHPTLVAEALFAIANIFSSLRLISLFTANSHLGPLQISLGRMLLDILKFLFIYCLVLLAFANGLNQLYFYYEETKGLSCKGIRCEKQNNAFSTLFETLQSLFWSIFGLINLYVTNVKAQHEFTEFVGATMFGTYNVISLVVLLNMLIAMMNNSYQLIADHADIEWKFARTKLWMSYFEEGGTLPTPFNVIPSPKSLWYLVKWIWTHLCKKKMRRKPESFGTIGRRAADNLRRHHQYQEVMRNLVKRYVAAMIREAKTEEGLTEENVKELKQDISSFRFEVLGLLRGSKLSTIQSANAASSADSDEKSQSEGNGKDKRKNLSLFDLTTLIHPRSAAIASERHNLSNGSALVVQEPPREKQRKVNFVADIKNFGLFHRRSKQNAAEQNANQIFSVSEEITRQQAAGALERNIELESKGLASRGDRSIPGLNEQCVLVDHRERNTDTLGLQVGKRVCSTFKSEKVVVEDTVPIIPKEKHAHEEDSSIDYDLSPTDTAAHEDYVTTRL
Sequence of Short transient receptor potential channel 6 (Mus musculus) (Q61143 whole entry, looked up): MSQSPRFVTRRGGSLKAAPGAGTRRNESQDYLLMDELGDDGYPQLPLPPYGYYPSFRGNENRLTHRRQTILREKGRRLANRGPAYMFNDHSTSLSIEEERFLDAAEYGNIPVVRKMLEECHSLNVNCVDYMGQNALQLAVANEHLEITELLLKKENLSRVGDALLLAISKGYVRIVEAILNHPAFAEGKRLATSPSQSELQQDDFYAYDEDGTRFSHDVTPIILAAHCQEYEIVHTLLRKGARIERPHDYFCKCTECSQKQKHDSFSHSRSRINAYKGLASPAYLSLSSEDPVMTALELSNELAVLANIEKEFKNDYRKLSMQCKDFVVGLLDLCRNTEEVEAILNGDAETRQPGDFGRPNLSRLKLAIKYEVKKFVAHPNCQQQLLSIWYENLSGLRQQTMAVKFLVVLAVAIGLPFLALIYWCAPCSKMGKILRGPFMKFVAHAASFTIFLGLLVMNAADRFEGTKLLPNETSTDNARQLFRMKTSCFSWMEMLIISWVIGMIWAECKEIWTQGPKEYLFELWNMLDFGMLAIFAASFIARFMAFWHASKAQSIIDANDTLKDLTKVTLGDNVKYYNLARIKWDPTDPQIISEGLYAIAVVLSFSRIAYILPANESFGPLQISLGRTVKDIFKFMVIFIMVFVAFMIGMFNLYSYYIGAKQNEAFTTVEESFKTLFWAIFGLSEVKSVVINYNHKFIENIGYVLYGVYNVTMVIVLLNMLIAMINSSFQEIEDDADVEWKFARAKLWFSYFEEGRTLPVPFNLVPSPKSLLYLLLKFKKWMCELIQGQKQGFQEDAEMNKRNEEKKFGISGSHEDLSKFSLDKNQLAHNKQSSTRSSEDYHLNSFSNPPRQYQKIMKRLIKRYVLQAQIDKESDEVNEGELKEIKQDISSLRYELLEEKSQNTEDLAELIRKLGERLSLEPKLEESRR
Sequence of Potassium voltage-gated channel subfamily KQT member 1 (Homo sapiens) (P51787 whole entry, looked up): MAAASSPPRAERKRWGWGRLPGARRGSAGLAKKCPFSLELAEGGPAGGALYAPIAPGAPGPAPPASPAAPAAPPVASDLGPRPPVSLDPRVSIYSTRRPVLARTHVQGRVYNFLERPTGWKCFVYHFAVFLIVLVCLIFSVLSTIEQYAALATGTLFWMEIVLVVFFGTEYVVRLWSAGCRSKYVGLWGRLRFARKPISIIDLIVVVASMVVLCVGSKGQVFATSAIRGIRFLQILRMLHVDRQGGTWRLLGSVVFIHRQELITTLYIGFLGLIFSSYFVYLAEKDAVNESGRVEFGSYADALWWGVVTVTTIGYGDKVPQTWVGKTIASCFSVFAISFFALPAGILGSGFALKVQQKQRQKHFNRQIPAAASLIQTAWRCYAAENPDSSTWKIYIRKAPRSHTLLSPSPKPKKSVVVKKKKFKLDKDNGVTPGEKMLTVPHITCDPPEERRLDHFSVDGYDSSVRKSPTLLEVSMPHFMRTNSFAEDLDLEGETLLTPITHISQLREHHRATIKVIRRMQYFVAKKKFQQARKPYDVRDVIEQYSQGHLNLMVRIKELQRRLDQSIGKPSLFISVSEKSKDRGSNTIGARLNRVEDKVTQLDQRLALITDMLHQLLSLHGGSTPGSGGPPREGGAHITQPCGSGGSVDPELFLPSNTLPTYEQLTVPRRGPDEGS

CCCOc1ccc(C(=O)NNC(=S)NC(=O)c2ccccc2)cc1
inactive: outcome [2] | outcome [3] | outcome [4] | outcome [5] | outcome [6] | outcome [7] | outcome [8] | outcome [9] | outcome [10] | outcome [11] | outcome [13] | outcome [14] | outcome [16] | outcome [20]
active: activation [1] 152% | activation [12] 122% | activation [15] 39.5% | activation [17] 180% | potentiation [18] 168% | potentiation [19] 318%

O=C(c1sc2ccccc2c1Cl)N(Cc1cccs1)C1CCS(=O)(=O)C1 (centres undefined)
inactive: outcome [3] | outcome [4] | outcome [5] | outcome [6] | outcome [7] | outcome [8] | outcome [9] | outcome [11] | outcome [13] | outcome [14] | outcome [15] | outcome [16]
active: activation [1] 265% | activation [2] 79% | activation [10] 35% | activation [12] 12%

CCOC(=O)C1(CCc2ccccc2)CCN(Cc2ccc(OC)cc2)CC1
active: activation [1] 101% | activation [10] 77.5%
inactive: outcome [2] | outcome [3] | outcome [4] | outcome [5] | outcome [6] | outcome [7] | outcome [8] | outcome [9] | outcome [11] | outcome [12] | outcome [13] | outcome [14] | outcome [15] | outcome [16]

O=c1c2cc(Br)ccc2nc(-c2cccc(C(F)(F)F)c2)n1O
inactive: outcome [2] | outcome [3] | outcome [4] | outcome [5] | outcome [6] | outcome [7] | outcome [8] | outcome [9] | outcome [10] | outcome [11] | outcome [13] | outcome [14] | outcome [16] | outcome [20]
active: activation [1] 449% | activation [12] 111% | activation [15] 60.8% | activation [17] 808% | potentiation [18] 372% | potentiation [19] 766%

CCOc1ccccc1OCC(=O)Nc1cc(S(=O)(=O)N2CCCCC2)ccc1N1CCN(CC)CC1
active: activation [1] 195% | activation [12] 45%
inactive: outcome [2] | outcome [3] | outcome [4] | outcome [5] | outcome [6] | outcome [7] | outcome [8] | outcome [9] | outcome [10] | outcome [11] | outcome [13] | outcome [14] | outcome [15] | outcome [16] | outcome [17] | outcome [18] | outcome [19] | outcome [20]

OC(CNC1CCCc2ccccc21)COc1ccc2ccccc2c1 (centres undefined)
active: activation [1] 158% | activation [10] 55% | activation [12] 30.1%
inactive: outcome [2] | outcome [3] | outcome [4] | outcome [5] | outcome [6] | outcome [7] | outcome [8] | outcome [9] | outcome [11] | outcome [13] | outcome [14] | outcome [15] | outcome [16]

COc1ccc(C(=O)NC(=S)NNC(=O)c2c(-c3ccccc3)noc2C)cc1
active: activation [1] 100% | activation [10] 28.5% | activation [12] 105% | activation [15] 28.5%
inactive: outcome [2] | outcome [3] | outcome [4] | outcome [5] | outcome [6] | outcome [7] | outcome [8] | outcome [9] | outcome [11] | outcome [13] | outcome [14] | outcome [16]

CN(C)C(CNC(=S)Nc1cccc(Cl)c1)c1cccnc1 (centres undefined)
active: activation [1] 77% | activation [2] 110%
inactive: outcome [3] | outcome [4] | outcome [5] | outcome [6] | outcome [7] | outcome [8] | outcome [9] | outcome [10] | outcome [11] | outcome [12] | outcome [13] | outcome [14] | outcome [15] | outcome [16]

COC(=O)C1=C(C)N(Cc2ccccc2)C(=NCCc2ccccn2)N[C@H]1c1cccc(F)c1
inactive: outcome [2] | outcome [3] | outcome [4] | outcome [5] | outcome [6] | outcome [7] | outcome [8] | outcome [9] | outcome [11] | outcome [13] | outcome [14] | outcome [15] | outcome [16]
active: activation [1] 109% | activation [10] 77% | activation [12] 44.2%

CN(C)CCCN(C(=O)c1ccc(S(=O)(=O)N(C)C2CCCCC2)cc1)c1nc2ccc(F)cc2s1
active: activation [1] 155% | activation [12] 5.36%
inactive: outcome [2] | outcome [3] | outcome [4] | outcome [5] | outcome [6] | outcome [7] | outcome [8] | outcome [9] | outcome [10] | outcome [11] | outcome [13] | outcome [14] | outcome [15] | outcome [16]

O=C(NC(=S)NNC(=O)[C@H]1C[C@@H]1c1ccccc1)c1cccc(F)c1
active: activation [1] 213% | activation [12] 140% | activation [15] 30.6%
inactive: outcome [2] | outcome [3] | outcome [4] | outcome [5] | outcome [6] | outcome [7] | outcome [8] | outcome [9] | outcome [10] | outcome [11] | outcome [13] | outcome [14] | outcome [16]

COc1cc(OC)cc(C(=O)NC(=S)NNC(=O)[C@H]2C[C@@H]2c2ccccc2)c1
inactive: outcome [2] | outcome [3] | outcome [4] | outcome [5] | outcome [6] | outcome [7] | outcome [8] | outcome [9] | outcome [10] | outcome [11] | outcome [13] | outcome [14] | outcome [16] | outcome [17] | outcome [19] | outcome [20]
active: activation [1] 162% | activation [12] 99% | activation [15] 40.4% | potentiation [18] 37.5%

CN(C)CCN(C(=O)c1cccc2ccccc12)c1nc2cc3c(cc2s1)OCO3
inactive: outcome [1] | outcome [2] | outcome [3] | outcome [4] | outcome [5] | outcome [6] | outcome [7] | outcome [8] | outcome [9] | outcome [10] | outcome [11] | outcome [12] | outcome [13] | outcome [14] | outcome [15] | outcome [16]

CC(C)(C)c1cc(CCC(=O)NNC(=S)NC(=O)c2ccccc2)cc(C(C)(C)C)c1O
inactive: outcome [2] | outcome [3] | outcome [4] | outcome [5] | outcome [6] | outcome [7] | outcome [8] | outcome [9] | outcome [10] | outcome [11] | outcome [13] | outcome [14] | outcome [16] | outcome [20]
active: activation [1] 150% | activation [12] 92% | activation [15] 41.2% | activation [17] 188% | potentiation [18] 61% | potentiation [19] 185%
